In ChEMBL document CHEMBL3988442, “University of Dundee, Small-Polar-MMV Screening Library” (2021):
The whole screen tested about 53,000 compounds, of which about 900 (1.7%) showed an effect of 50% or more. What follows is part of a selection rich in strong results, with near analogues and random picks from the rest.

These compounds were tested on Mycobacterium tuberculosis (assay: Cornell - Phenotypic assay to identify agents that inhibit growth of Mycobacterium tuberculosis). Conditions: 10 mM as filed; unlikely as a test dose.
Format: functional
Design: scale not given: direction of the effect not stated beside the values
In the case of `CCN1CCN(c2ccc(NC(C)c3nc(C(C)C)no3)c(C)c2)CC1` (configuration not stated), the “Percent Effect” value is reported as 73.38%. For `CNc1nc2c(s1)C(c1c(F)cccc1Cl)CC(=O)N2` (configuration not stated), the “Percent Effect” value was 108%. For `Cc1cc(C(F)(F)F)nc(CNc2cc(C)nc3cc(C)nn23)n1`, the “Percent Effect” value was 13.97%. `CCCS(=O)(=O)N1CCC2(CC1)CN(CC1CCOC1)c1ccccc12.O=C(O)C(F)(F)F` (configuration not stated) was tested, and the “Percent Effect” value was 53.88%. With `CCc1nnc(CN(C)C(=O)C(CC)n2c(CC)nc3ccccc32)o1` (configuration not stated) the “Percent Effect” value was 5.212%. In the case of `Cc1cs/c(=N\C(=O)c2c3c(nc4onc(C)c24)CCC3)[nH]1`, the “Percent Effect” value is reported as 37.19%. `CNC(=O)[C@@H]1CC[C@@H]2[C@@H](CCN2Cc2ccccc2F)O1.O=C(O)C(F)(F)F` was tested, and the “Percent Effect” value was -11.16%. In the case of `CCNc1ncc(C(=O)N[C@H](C(N)=O)c2ccccc2)cn1`, the “Percent Effect” value is reported as -10.46%. With `COCCNC(=O)Cn1c(-c2ccco2)cc2cccnc21` the “Percent Effect” value was 49.86%. `Cc1cc(CN2CC[C@H]3C[C@@H](c4nc(C5CC5)cs4)O[C@@H]3C2)no1` was tested, and the “Percent Effect” value was 0.1287%. With `CCCNC(=O)c1cc(-c2ccn(C(C)C)n2)n2ccccc12` the “Percent Effect” value was 54.8%. `CC(C)S(=O)(=O)CC(=O)NCC(Cc1ccc(F)cc1)C(N)=O` (configuration not stated) was tested, and the “Percent Effect” value was 7.629%. With `CC(NC(=O)c1cc(-c2cccc(Cl)c2)no1)C(=O)N1CCCC1` (configuration not stated) the “Percent Effect” value was 1.351%. With `Cn1cc(CNC(=O)Nc2ccc(S(=O)(=O)C(F)F)cc2)cn1` the “Percent Effect” value was 33.37%. `Fc1cnc(N2CC3(CCN(Cc4ccsc4)C3)C2)nc1.O=C(O)C(F)(F)F` was tested, and the “Percent Effect” value was 30.35%. In the case of `Cc1ccc([C@]2(O)CC[C@H]3CN(Cc4cccc(F)c4F)C[C@H]32)nc1.O=C(O)CC(O)(CC(=O)O)C(=O)O`, the “Percent Effect” value is reported as -20.35%. With `Cc1ccc(NC(=O)Cn2cc(I)cn2)cc1` the “Percent Effect” value was 2.116%. In the case of `N#Cc1cccc(S(=O)(=O)Nc2c(F)cccc2N2CCCC2)c1`, the “Percent Effect” value is reported as 53.51%. For `O=C(CN(Cc1ccccc1)CC1CCOCC1)Nc1nccs1`, the “Percent Effect” value was 42.61%. `Cc1ccc(N2N=C(C(N)=O)S(=O)(=O)c3cccnc32)cc1` was tested, and the “Percent Effect” value was 106.9%. `CN1CC[C@]2(CN(CC3CC3)C[C@H]2c2ccccc2)C1=O` was tested, and the “Percent Effect” value was -29.63%. In the case of `CNC(=O)c1cc(NC(=O)NC(C)CCc2cccn2C)ccc1F` (configuration not stated), the “Percent Effect” value is reported as -1.57%. `O=C1CC(c2ccccc2C(F)(F)F)c2sc(N3CCOCC3)nc2N1` (configuration not stated) was tested, and the “Percent Effect” value was 43.16%. For `CCOc1cccc2c1OCC(C(=O)NS(=O)(=O)c1ccc(Br)s1)=C2`, the “Percent Effect” value was -17.73%. With `Fc1cccc(CN2CCC(c3noc(-c4ccncc4)n3)CC2)c1F` the “Percent Effect” value was 8.868%. With `Cn1nc(Br)c2c(NCCNc3ncccn3)ncnc21` the “Percent Effect” value was 7.21%. In the case of `Cc1cc(-c2cnc(N3CCOCC3)nc2-c2cccnc2C)on1`, the “Percent Effect” value is reported as 6.202%. For `CC(c1nc(C(C)(C)C)no1)N1CCN(Cc2ccco2)CC1` (configuration not stated), the “Percent Effect” value was 11.7%. In the case of `CC(=O)N1CCC(Cc2cnc(Nc3cc(C)on3)cn2)CC1`, the “Percent Effect” value is reported as -2.54%. In the case of `Cc1nn(CC(C)C)c(N(C)C)c1CNCc1ccnn1C`, the “Percent Effect” value is reported as -14.58%. With `Cn1ncc2c(NCCOc3ccc(F)cc3)nc(C3CCCC3)nc21` the “Percent Effect” value was 105.9%. For `CC(C)Nc1ncccc1C(=O)NCc1ncc[nH]1`, the “Percent Effect” value was 21.23%. `Cn1cc(N2C(=O)CC[C@@H]3[C@H]2CCN3C(=O)c2cscn2)cn1.O=C(O)C(F)(F)F` was tested, and the “Percent Effect” value was 15.97%. In the case of `Cc1cnc(C(=O)N2CCN(c3ncc4c(n3)CCOC4)CC2)cn1`, the “Percent Effect” value is reported as 56.71%. For `Cc1cc(O)cc(C2CCCN2C(=O)c2ccn(C)n2)n1` (configuration not stated), the “Percent Effect” value was -43.03%. With `CN(C(=O)C1(C#N)CCCCC1)c1nccs1` the “Percent Effect” value was 17.67%. In the case of `CCOc1ccnc(N2CCN(C(=O)c3cccnc3)CC2)n1`, the “Percent Effect” value is reported as -18.66%. For `COCC(=O)N1CCCC(c2nc(N)ncc2-c2cccc(F)c2)C1` (configuration not stated), the “Percent Effect” value was 3.898%. `CC(C)c1nnc(NC(=O)N(C)Cc2ccncc2)s1` was tested, and the “Percent Effect” value was -15.27%. With `Cl.Cl.Clc1cccc(C[C@@H]2NCCC[C@@H]2Nc2ccccc2)c1` the “Percent Effect” value was 55.37%. In the case of `Cc1ccc(S(=O)(=O)Nc2cccnc2O)cc1C`, the “Percent Effect” value is reported as -38.51%. In the case of `CS(=O)(=O)N1CCCC(c2nc(-c3ccccc3)c[nH]2)C1` (configuration not stated), the “Percent Effect” value is reported as 4.975%. In the case of `CNC(=O)N1CCc2nc(C(=O)NCc3cccc(OC)c3)sc2CC1`, the “Percent Effect” value is reported as -3.356%. For `Cc1cccc(C(=O)N2C[C@@H](OCc3ccncc3)[C@@H]3OCCC[C@@H]32)n1.O=C(O)C(F)(F)F.O=C(O)C(F)(F)F`, the “Percent Effect” value was 29.52%. `CC(C)CNC(=O)CNC(=O)c1nc(Cc2c(Cl)cccc2Cl)no1` was tested, and the “Percent Effect” value was 50.66%. For `Cc1n[nH]/c(=N\C(=O)c2c3c(nc4onc(C)c24)CCC3)s1`, the “Percent Effect” value was 20.11%. For `CC(=O)N1CCC(Cc2cccc(-c3ccnn3C)n2)CC1`, the “Percent Effect” value was 35.75%. For `CCc1ccccc1NC(=O)NCc1nnc(SC)n1C`, the “Percent Effect” value was -6.778%. For `CCc1c(O)n(C(C)CC)c(SCC(=O)c2ccccc2)nc1=O` (configuration not stated), the “Percent Effect” value was 28.35%. `O=C(CNc1cc(-n2cnnn2)ccc1F)Nc1cc(F)ccc1F` was tested, and the “Percent Effect” value was 3.475%. For `CCc1ccc(CN(CCCn2ccnc2)Cc2ccc(C)s2)o1.O=C(O)CC(O)(CC(=O)O)C(=O)O`, the “Percent Effect” value was 67.99%. With `O=C(CN1CC(c2nc(-c3ccco3)no2)C1)NCc1ccc(F)cc1.O=C(O)C(=O)O` the “Percent Effect” value was 26.13%. For `Cc1nc(C)c(C(=O)N2CCc3nnc(C4CCCCN4C)n3CC2)o1` (configuration not stated), the “Percent Effect” value was 19.3%. `Cc1noc([C@H]2C[C@H]3OCC[C@H]3N(Cc3ccc4c(c3)OCO4)C2)n1.O=C(O)C(F)(F)F` was tested, and the “Percent Effect” value was 10.54%. In the case of `O=C(NCCCN1CCOCC1)c1ccc(-n2ccc3ccccc32)s1`, the “Percent Effect” value is reported as -5.378%. For `COCC(=O)N1CCCCC1c1nc(CN(C)C(C)=O)cc(N(C)C)n1` (configuration not stated), the “Percent Effect” value was -40.24%. In the case of `Cc1onc(-c2ccncc2)c1C(=O)NC1CCCOC1` (configuration not stated), the “Percent Effect” value is reported as 52.15%. In the case of `Cc1nnc(N(CCC#N)CCC#N)s1`, the “Percent Effect” value is reported as 53.32%. `Cl.N[C@@H](Cc1ccccc1)c1nnc(S(=O)(=O)Cc2ccc(Cl)cc2)o1` was tested, and the “Percent Effect” value was -9.825%. For `Cn1nccc1NCc1cc2cc(F)ccc2o1`, the “Percent Effect” value was -27.44%. In the case of `Cc1ccc(C(=O)Nc2nc(C)no2)cc1`, the “Percent Effect” value is reported as 27.63%. In the case of `CC(Cn1cccn1)NCc1nc(-c2cccs2)no1` (configuration not stated), the “Percent Effect” value is reported as 28.55%.
